According to PubChem BioAssay AID1159580 (chemical genetic matrix, 2015):
The campaign covered roughly 5,500 compounds. About 2,000 (36%) were called active. Roughly 18% stayed inconclusive and do not appear here. No stated cut-off is given here; in the data, active means normalized growth mostly below about 0.91 (no sharp cut-off); inconclusive means no clear call, values can overlap the other calls; inactive means mostly above about 0.92. The list shows a part of the results.

Assay: chemical genetic growth profiling, strain panel (AID 1159580);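 further: tested at 20 µM; growth read once vehicle control cultures reached saturation at 30 °C; 1 = growth at the plate median or of vehicle wells; lower values mean less growth of the strain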
Conditions: S. cerevisiae deletion strains, growth OD

Measured: normalized growth

CC(C)=CCC/C(C)=C/CC/C(C)=C/CSc1ccccc1C(=O)O
inactive: locus YAL013W, strain DEP1, active compounds read low 0.944 | locus YAL040C, strain CLN3, active compounds read low 1.04 | locus YDR363W, strain ESC2, active compounds read low 0.896 | locus YER002W, strain NOP16, active compounds read low 0.958 | locus YGR078C, strain PAC10, active compounds read low 0.928 | locus YNL175C, strain NOP13, active compounds read low 0.956 | locus YNL197C, strain WHI3, active compounds read low 0.965 | locus YNL224C, strain SQS1, active compounds read low 0.974
active: locus YCL061C, strain MRC1 (second series), active compounds read low 0.938 | locus YGR229C, strain SMI1, active compounds read low 0.742 | locus YOR083W, strain WHI5 (second series), active compounds read low 0.855

CC(=O)OC/C=C(\C)CC/C=C(\C)CC/C=C(\C)CC/C=C(\C)CC/C=C(\C)CC/C=C(\C)CC/C=C(\C)CC/C=C(\C)CCC=C(C)C
inactive: locus YAL021C, strain ccr4, active compounds read low 0.991 | locus YAL026C, strain drs2, active compounds read low 0.973 | locus YAL030W, strain snc1, active compounds read low 0.977 | locus YBL061C, strain skt5, active compounds read low 0.981 | locus YBR009C, strain hhf1, active compounds read low 0.98 | locus YBR023C, strain chs3, active compounds read low 0.991 | locus YBR171W, strain sec66, active compounds read low 0.98 | locus YBR231C, strain swc5, active compounds read low 0.992 | locus YBR279W, strain paf1, active compounds read low 0.987 | locus YCL011C, strain gbp2, active compounds read low 0.959 | locus YCL016C, strain dcc1, active compounds read low 0.981 | locus YCL061C, strain MRC1, active compounds read low 0.997 | locus YCL069W, strain vba3, active compounds read low 1 | locus YCR088W, strain abp1, active compounds read low 0.995 | locus YDL005C, strain med2, active compounds read low 0.976 | locus YDL040C, strain nat1, active compounds read low 0.998 | locus YDR001C, strain nth1, active compounds read low 0.966 | locus YDR069C, strain doa4, active compounds read low 0.978 | locus YDR137W, strain rgp1, active compounds read low 0.984 | locus YDR159W, strain sac3, active compounds read low 1.02 | locus YDR195W, strain ref2 0.984 | locus YDR297W, strain sur2, active compounds read low 0.993 | locus YDR334W, strain swr1, active compounds read low 0.943 | locus YDR335W, strain msn5, active compounds read low 0.982 | locus YDR392W, strain spt3, active compounds read low 0.976 | locus YEL003W, strain gim4, active compounds read low 0.98 | locus YEL037C, strain rad23, active compounds read low 0.976 | locus YEL061C, strain CIN8 (second series), active compounds read low 0.973 | locus YER015W, strain faa2, active compounds read low 0.971 | locus YER016W, strain bim1, active compounds read low 0.99 | locus YER111C, strain swi4, active compounds read low 0.984 | locus YER155C, strain BEM2 (second series), active compounds read low 1 | locus YFR010W, strain ubp6, active compounds read low 0.967 | locus YGL167C, strain pmr1, active compounds read low 0.981 | locus YGL173C, strain kem1, active compounds read low 0.974 | locus YGL227W, strain vid30, active compounds read low 0.987 | locus YGL240W, strain doc1, active compounds read low 1.01 | locus YGL253W, strain hxk2, active compounds read low 0.964 | locus YHR013C, strain ard1, active compounds read low 0.969 | locus YHR027C, strain rpn1, active compounds read low 0.974 | locus YHR030C, strain SLT2, active compounds read low 1.04 | locus YHR079C, strain IRE1, active compounds read low 1.04 | locus YHR142W, strain chs7, active compounds read low 0.917 | locus YJL092W, strain hpr5, active compounds read low 0.985 | locus YJL095W, strain BCK1 (second series), active compounds read low 0.987 | locus YJL095W, strain BCK1, active compounds read low 1.02 | locus YJL115W, strain asf1, active compounds read low 0.951 | locus YJL129C, strain trk1, active compounds read low 0.931 | locus YJL154C, strain vps35, active compounds read low 0.971 | locus YJL164C, strain tpk1, active compounds read low 0.976 | locus YJL166W, strain qcr8, active compounds read low 0.99 | locus YJL187C, strain SWE1, active compounds read low 0.986 | locus YJR066W, strain TOR1, active compounds read low 1.01 | locus YKL160W, strain elf1, active compounds read low 0.98 | locus YKR026C, strain gcn3, active compounds read low 0.988 | locus YKR091W, strain srl3, active compounds read low 0.984 | locus YLL001W, strain dnm1, active compounds read low 0.968 | locus YLL026W, active compounds read low 0.974 | locus YLL041C, strain sdh2, active compounds read low 0.991 | locus YLR027C, strain aat2, active compounds read low 0.997 | locus YLR113W, strain HOG1, active compounds read low 0.991 | locus YLR221C, strain rsa3, active compounds read low 0.942 | locus YLR258W, strain gsy2, active compounds read low 0.997 | locus YLR262C, strain YPT6 (second series), active compounds read low 0.996 | locus YLR320W, strain mms22, active compounds read low 0.991 | locus YLR342W, strain FKS1, active compounds read low 0.99 | locus YLR357W, strain rsc2, active compounds read low 0.987 | locus YLR370C, strain arc18, active compounds read low 0.994 | locus YLR384C, strain iki3, active compounds read low 0.985 | locus YML120C, strain ndi1, active compounds read low 0.977 | locus YMR058W, strain fet3, active compounds read low 0.984 | locus YMR125W, strain sto1, active compounds read low 0.939 | locus YMR129W, active compounds read low 0.982 | locus YMR205C, strain PFK2, active compounds read low 0.958 | locus YMR231W, strain pep5, active compounds read low 0.989 | locus YNL071W, strain lat1, active compounds read low 0.987 | locus YNL183C, strain NPR1, active compounds read low 1.01 | locus YNL209W, strain ssb2, active compounds read low 1 | locus YNL248C, strain rpa49, active compounds read low 0.964 | locus YNL322C, strain KRE1 (second series), active compounds read low 0.97 | locus YNR049C, strain mso1, active compounds read low 0.975 | locus YOR001W, strain rrp6, active compounds read low 1 | locus YOR070C, strain gyp1, active compounds read low 0.984 | locus YOR080W, strain dia2, active compounds read low 0.978 | locus YOR083W, strain WHI5, active compounds read low 0.97 | locus YOR106W, strain vam3, active compounds read low 0.909 | locus YOR231W, strain MKK1, active compounds read low 1.02 | locus YOR265W, strain rbl2, active compounds read low 0.996 | locus YOR270C, strain vph1, active compounds read low 0.879 | locus YOR290C, strain snf2, active compounds read low 0.941 | locus YPL051W, strain arl3, active compounds read low 1 | locus YPL078C, strain atp4, active compounds read low 0.977 | locus YPL106C, strain sse1, active compounds read low 0.997 | locus YPL240C, strain hsp82, active compounds read low 0.968 | locus YPL256C, strain CLN2, active compounds read low 1.02
